Rows were chosen to be rich in hits. Some 5.7% of all compounds tested hit in one or more screens of this group.
hcDAF-12 act: activators of H. contortus DAF-12 nuclear receptor | HEK293 hcDAF-12 lit1-tk-luc reporter, luminescence; 0% DMSO, 100% Δ7-dafachronic acid | activation, % at 6.8 µM | 1.4% of 370,000 active;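 active means activation above the mean of all tested compounds plus 3 SD, cut at about 5.5% in these data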;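 further: 100% = response to 3 µM Δ7-dafachronic acid high control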
hgDAF-12 ag: hgDAF-12 agonism, primary luciferase screen. HEK293 GAL4-hgDAF12 UAS-luciferase reporter, agonist luminescence; normalized to butyrate control. AID 687014. activation, % at 6.8 µM. 1.8% of 370,000 active;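 active means activation above a cutoff set at the mean of all screened compounds plus 3 SD, cut at about 10% in these data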;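 further: 0% = DMSO wells and 100% = sodium butyrate wells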
ssDAF12 agonist: activators of S. stercoralis DAF-12 nuclear receptor | HEK293 ssDAF-12/GRIP1 lit1-tk-luc reporter, luminescence; % of 3 µM dafachronic acid response | activation, % at 6.8 µM | 1% of 370,000 active;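 active means activation above the mean over all tested compounds plus 3 SD, cut at about 0.9% in these data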;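 further: 0% = DMSO-only wells and 100% = 3 µM delta7-dafachronic acid wells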
DAX1 inh-1: inhibitors of human orphan nuclear receptor DAX1 (NR0B1) | 0.99% of 340,000 active | HEK293 Gal4-DAX1 luciferase reporter, luminescence | inhibition, % at 6.75 µM;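 active means inhibition above the mean over all tested compounds plus 3 SD, cut at about 4.2% in these data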;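 further: 0% = DAX1-transfected cells with DMSO and 100% = empty-vector control cells with DMSO; inhibition shows as a rise in luminescence from relieved DAX1 repression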
DAX1 inh-2: DAX1 (NR0B1) inhibition, primary screen; HEK293T StAR-luciferase reporter, SF-1/DAX-1 repression relief; inhibition, % at 6.8 µM; 1.1% of 370,000 active;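 active means inhibition above the mean over all tested compounds plus 3 SD, cut at about 3.6% in these data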;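 further: 0% = DAX-1 cells with DMSO and 100% = cells lacking DAX-1 with DMSO; higher inhibition means more luminescence from relief of DAX-1 repression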
AHR act: activators of human aryl hydrocarbon receptor; AHR-responsive luciferase reporter cells, luminescence; 2.5% of 320,000 active; AID 2796; activation, % at 5 µM; in the data active means activation above about 47%;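 further: 0% = vehicle wells and 100% = reference agonist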
Target sequence (P35869 whole entry, looked up): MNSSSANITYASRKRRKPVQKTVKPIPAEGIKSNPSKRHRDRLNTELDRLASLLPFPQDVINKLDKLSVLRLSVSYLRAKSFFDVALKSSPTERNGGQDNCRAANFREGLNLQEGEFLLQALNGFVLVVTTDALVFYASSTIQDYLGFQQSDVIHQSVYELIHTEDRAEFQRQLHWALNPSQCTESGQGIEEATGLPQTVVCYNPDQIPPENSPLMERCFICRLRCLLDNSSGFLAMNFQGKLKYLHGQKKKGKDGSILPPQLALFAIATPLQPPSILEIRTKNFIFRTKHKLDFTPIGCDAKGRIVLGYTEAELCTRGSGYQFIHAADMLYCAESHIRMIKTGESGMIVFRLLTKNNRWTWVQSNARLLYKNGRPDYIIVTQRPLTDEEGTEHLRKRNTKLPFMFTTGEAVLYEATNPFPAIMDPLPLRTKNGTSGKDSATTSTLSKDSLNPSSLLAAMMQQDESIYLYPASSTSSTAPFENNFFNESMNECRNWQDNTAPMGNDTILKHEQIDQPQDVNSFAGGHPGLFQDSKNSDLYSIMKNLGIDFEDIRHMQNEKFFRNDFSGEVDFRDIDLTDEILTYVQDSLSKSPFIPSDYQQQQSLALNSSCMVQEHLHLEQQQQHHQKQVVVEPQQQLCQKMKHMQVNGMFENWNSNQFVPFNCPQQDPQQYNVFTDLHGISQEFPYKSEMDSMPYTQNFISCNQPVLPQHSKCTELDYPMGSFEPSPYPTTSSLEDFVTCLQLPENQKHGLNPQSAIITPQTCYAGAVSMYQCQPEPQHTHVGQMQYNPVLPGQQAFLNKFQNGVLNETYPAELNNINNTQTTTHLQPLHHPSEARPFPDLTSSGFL
* = called active by the depositor; · = no result given.

SMILES	hcDAF-12 act	hgDAF-12 ag	ssDAF12 agonist	DAX1 inh-1	DAX1 inh-2	AHR act
Nc1nc2ccccc2n1C(=O)c1ccc(F)cc1	6	10	0	-3	3.9*	28
CC1(C(=O)OCc2cc(=O)n3cc(Br)ccc3n2)CC1(Cl)Cl (stereo unspecified)	2	11*	0	0	3	9
CCCCNC(=O)C1c2ccccc2OCC(=O)N1CC(F)(F)F (stereo unspecified)	0	-3	-1	·	1	·
CC(C)OC(=O)n1c(=S)oc2ccccc21	-2	-1	-2	1	1	1
CN1C[C@@H]2[C@@H]3C(=O)N(Cc4ccccc4)C(=O)[C@@H]3[C@](Cc3ccccc3)(C1=O)N2C(=O)c1ccc(C(C)(C)C)cc1	-1	-3	-1	1	-1	·
CCOC(=O)Cc1cc(-c2ccccc2)nc2ccc3ccccc3c12	3	5	0	0	0	93*
COc1ccc(-c2cc(-c3ccc(OC)c(OC)c3)n[nH]2)c(O)c1	2	7	0	2	4	4
Cc1ccc(CNC(=O)[C@@H](NC(=O)C2CCN(C(=O)[C@@H](N)CC(C)C)CC2)C(C)C)cc1	0	-1	-1	1	0	0
COCCCNC(=O)CCC(=O)NNc1nc2ccccc2c2nc(-c3ccccc3)nn12	1	3	-1	-2	0	62*
Cc1ccc(CN(C(=O)c2csnn2)C(C(=O)NC2CCCC2)c2cccnc2)cc1 (stereo unspecified)	-2	-2	-1	-1	0	1
CC(=O)NNc1nc2ccccc2s1	3	0	0	3	0	20
COC(=O)c1cccc(NC(=O)c2ccccc2)c1	1	3	-1	2	1	4
CCn1cc(Br)c(C(=O)Nc2nccs2)n1	6.0*	11*	0	0	0	57*
O=C(Nc1cccc2ccccc12)/C(Cl)=C/c1ccccc1	0	5	0	2	0	68*
Cc1cnc(NC(=O)CN2C(=O)C3CC=CCC3C2=O)s1 (stereo unspecified)	-1	2	-1	4	1	3
Cc1c(/C=C2\NC(=O)NC2=O)c2ccccc2n1C	3	1	0	1	0	75*
Cc1ccc(CN2CCC(n3nccc3NC(=O)c3ccccc3C)CC2)o1	0	-1	-1	0	0	5
c1ccc(OCc2nc3ccccc3[nH]2)cc1	0	11*	-1	3	2	-2
O=C(/C=C/c1cccc([N+](=O)[O-])c1)OCC(=O)N1CCN(C(=O)c2ccco2)CC1	0	12*	0	-2	-1	3
COC(=O)C(NC(C)=O)(Nc1ccc(C)cn1)C(F)(F)F (stereo unspecified)	3	1	-1	4.2*	0	-2
Nc1ccccc1Sc1ccc(C(=O)c2ccccc2C(=O)O)cc1[N+](=O)[O-]	0	2	-1	2	1	2
CCn1cc(C(=O)NCCCN2CCC(C)CC2)c(=O)c2cc(S(=O)(=O)N3CCOCC3)ccc21	4	0	-1	1	3.7*	1
COc1ccc(OCc2nc(N)nc(Nc3cccc(C)c3C)n2)cc1	0	1	-1	1	0	41
O=C(COC(=O)/C=C/c1ccccc1[N+](=O)[O-])NCc1ccco1	1	2	-1	0	1	0
COc1cc(-c2cnc3c(NC(C)=O)cc(-c4ccc(N5CCN(C)CC5)cc4)cn23)cc(OC)c1OC	-5	-10	-2	·	-4	·
SMILES	hcDAF-12 act	hgDAF-12 ag	ssDAF12 agonist	DAX1 inh-1	DAX1 inh-2	AHR act
COc1ccc(-c2c(C)nc3c(-c4ccsc4)cnn3c2N)cc1	3	7	-1	5.2*	2	16
COc1ccc(Nc2nccc(-c3ccc([N+](=O)[O-])cc3)n2)cc1	-3	0	-1	0	-1	61*
O=C(Nc1cccc(Cl)c1)c1ccc2ncsc2c1	3	7	-1	1	1	5
COc1cccc2cc3c(=O)n(-c4ccccc4)nc-3oc12	-2	-1	-1	1	0	49*
CSc1nc2c(C)c(C)c(C)c(C)c2[nH]1	-2	4	-1	5.1*	0	47*
Cc1ccc(NC(=O)CN2CCN(S(=O)(=O)c3ccc4c(c3)OCCO4)CC2)c(C)c1	-1	0	-2	0	0	·

From PubChem BioAssay
